Data as given in the supplement of paper PMC6897291.
Where a name gives a salt, the structure may show the parent alone.

Experiments:
RIVA [1] = test: growth inhibition by drug plus 177Lu-lilotomab satetraxetan (1 - RLU/untreated control) (fraction); higher = stronger inhibition; details: 177Lu-lilotomab satetraxetan 0.5 ug/ml
In short: (§1)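 A radiolabelled anti-CD37 antibody conjugate (~600 MBq/mg) was applied for 18 h at 0.5 µg/ml to RIVA and 1 µg/ml to U-2932 cells, with untreated cells run alongside. All cells were washed and seeded at 3,000 cells/well onto library-printed plates at 10/100 nM (RIVA) or 10/1,000 nM (U-2932). Growth inhibition was based on RealTime-Glo luminescence compared with untreated no-drug wells. Daily reads began on day 3 after 1 h at 37°C, with each value being 1 − RLU/mean of the 48 such wells on that plate.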

U-2932 [2] = test: growth inhibition by drug alone (1 - RLU/untreated control) (fraction); higher = stronger inhibition; details: 177Lu-lilotomab satetraxetan 0 ug/ml
In short: as §1

RIVA [3] = test: as above; details: 177Lu-lilotomab satetraxetan 0 ug/ml
In short: as §1

U-2932 [4] = test: growth inhibition by drug plus 177Lu-lilotomab satetraxetan (1 - RLU/untreated control) (fraction); higher = stronger inhibition; details: 177Lu-lilotomab satetraxetan 1 ug/ml
In short: as §1

Compound | growth inhibition by drug plus 177Lu-lilotomab satetraxetan (RIVA [1]; 100 nM, time (day): 5) | growth inhibition by drug plus 177Lu-lilotomab satetraxetan (RIVA [1]; 100 nM, time (day): 6) | growth inhibition by drug alone (U-2932 [2]; 10 nM, time (day): 3) | growth inhibition by drug alone (U-2932 [2]; 10 nM, time (day): 4) | growth inhibition by drug alone (U-2932 [2]; 10 nM, time (day): 5) | growth inhibition by drug alone (U-2932 [2]; 10 nM, time (day): 6) | growth inhibition by drug alone (U-2932 [2]; 1000 nM, time (day): 3) | growth inhibition by drug alone (U-2932 [2]; 1000 nM, time (day): 4) | growth inhibition by drug alone (U-2932 [2]; 1000 nM, time (day): 5) | growth inhibition by drug alone (U-2932 [2]; 1000 nM, time (day): 6) | growth inhibition by drug alone (RIVA [3]; 10 nM, time (day): 3) | growth inhibition by drug alone (RIVA [3]; 10 nM, time (day): 4) | growth inhibition by drug alone (RIVA [3]; 10 nM, time (day): 5) | growth inhibition by drug alone (RIVA [3]; 10 nM, time (day): 6) | growth inhibition by drug alone (RIVA [3]; 100 nM, time (day): 3) | growth inhibition by drug alone (RIVA [3]; 100 nM, time (day): 4) | growth inhibition by drug alone (RIVA [3]; 100 nM, time (day): 5) | growth inhibition by drug alone (RIVA [3]; 100 nM, time (day): 6) | growth inhibition by drug plus 177Lu-lilotomab satetraxetan (U-2932 [4]; 10 nM, time (day): 3) | growth inhibition by drug plus 177Lu-lilotomab satetraxetan (U-2932 [4]; 10 nM, time (day): 4) | growth inhibition by drug plus 177Lu-lilotomab satetraxetan (U-2932 [4]; 10 nM, time (day): 5) | growth inhibition by drug plus 177Lu-lilotomab satetraxetan (U-2932 [4]; 10 nM, time (day): 6) | growth inhibition by drug plus 177Lu-lilotomab satetraxetan (U-2932 [4]; 1000 nM, time (day): 3) | growth inhibition by drug plus 177Lu-lilotomab satetraxetan (U-2932 [4]; 1000 nM, time (day): 4) | growth inhibition by drug plus 177Lu-lilotomab satetraxetan (U-2932 [4]; 1000 nM, time (day): 5) | growth inhibition by drug plus 177Lu-lilotomab satetraxetan (U-2932 [4]; 1000 nM, time (day): 6) | growth inhibition by drug plus 177Lu-lilotomab satetraxetan (RIVA [1]; 10 nM, time (day): 3) | growth inhibition by drug plus 177Lu-lilotomab satetraxetan (RIVA [1]; 10 nM, time (day): 4) | growth inhibition by drug plus 177Lu-lilotomab satetraxetan (RIVA [1]; 10 nM, time (day): 5) | growth inhibition by drug plus 177Lu-lilotomab satetraxetan (RIVA [1]; 10 nM, time (day): 6) | growth inhibition by drug plus 177Lu-lilotomab satetraxetan (RIVA [1]; 100 nM, time (day): 3) | growth inhibition by drug plus 177Lu-lilotomab satetraxetan (RIVA [1]; 100 nM, time (day): 4)
CCc1c2c(nc3ccc(OC(=O)N4CCC(N5CCCCC5)CC4)cc13)-c1cc3c(c(=O)n1C2)COC(=O)[C@]3(O)CC [Irinotecan HCl Trihydrate (Campto)] | 0.699 | 0.741 |  |  |  |  |  |  |  |  |  |  |  |  |  |  |  |  |  |  |  |  |  |  |  |  |  |  |  |  |  | 
c1ccc(-c2nn3c(c2-c2ccnc4cc(OCCN5CCOCC5)ccc24)CCC3)nc1 | 0.439 | 0.459 | 0.0304 | 0.0254 | 0.0259 | -0.126 | 0.0168 | -0.0245 | -0.0928 | -0.157 | -0.0878 | -0.000924 | -0.142 | -0.487 | -0.472 | -0.252 | -0.3 | -0.522 | 0.0114 | 0.0692 | 0.139 | 0.155 | -0.0195 | 0.0208 | 0.0497 | 0.121 | 0.46 | 0.581 | 0.585 | 0.558 | 0.237 | 0.413
COc1ccc(S(=O)(=O)Nc2cccnc2Nc2ccc(O)cc2)cc1 | 0.51 | 0.5 | 0.0231 | -0.0101 | -0.0159 | 0.0329 | 0.889 | 0.918 | 0.932 | 0.948 | -0.0856 | -0.157 | -0.215 | -0.37 | -0.353 | -0.364 | -0.406 | -0.581 | -0.0595 | 0.0116 | 0.0522 | 0.105 | 0.896 | 0.923 | 0.934 | 0.956 | 0.454 | 0.511 | 0.525 | 0.533 | 0.416 | 0.502
CC(=O)c1c(C)c2cnc(Nc3ccc(N4CCNCC4)cn3)nc2n(C2CCCC2)c1=O | 0.426 | 0.392 | 0.0532 | 0.0389 | -0.0177 | -0.186 | -0.0353 | -0.0097 | -0.082 | -0.259 | -0.0338 | -0.0722 | -0.148 | -0.339 | -0.149 | -0.13 | -0.138 | -0.285 | -0.0112 | 0.0266 | 0.0227 | 0.0699 | -0.111 | -0.00616 | -0.0131 | -0.0632 | 0.392 | 0.527 | 0.548 | 0.545 | 0.281 | 0.427
COc1cc2nccc(Oc3ccc(NC(=O)C4(C(=O)Nc5ccc(F)cc5)CC4)cc3)c2cc1OC [XL-184 free base (Cabozantinib)] | 0.529 | 0.532 | 0.15 | 0.0841 | -0.102 | -0.0896 | 0.0853 | 0.105 | 0.037 | -0.036 | 0.0104 | 0.0385 | -0.0535 | -0.315 | -0.233 | -0.0966 | -0.104 | -0.224 | 0.0398 | 0.083 | 0.153 | 0.164 | 0.112 | 0.177 | 0.224 | 0.337 | 0.545 | 0.613 | 0.621 | 0.628 | 0.445 | 0.52
CC[C@@H]1/C=C(\C)C[C@H](C)C[C@H](OC)[C@H]2O[C@@](O)(C(=O)C(=O)N3CCCC[C@H]3C(=O)O[C@H](/C(C)=C/[C@@H]3CC[C@H](Cl)[C@H](OC)C3)[C@H](C)[C@@H](O)CC1=O)[C@H](C)C[C@@H]2OC [Pimecrolimus] | 0.716 | 0.743 | 0.214 | 0.249 | 0.272 | 0.287 | 0.139 | 0.29 | 0.361 | 0.431 | 0.339 | 0.267 | 0.276 | 0.279 | 0.691 | 0.549 | 0.534 | 0.477 | 0.198 | 0.242 | 0.304 | 0.352 | 0.12 | 0.321 | 0.373 | 0.447 | 0.545 | 0.621 | 0.662 | 0.701 | 0.634 | 0.675
O=c1[nH]nc(Sc2ncc([N+](=O)[O-])s2)n1-c1ccc2c(c1)OCCO2 | 0.468 | 0.445 | -0.0286 | -0.0355 | -0.112 | -0.247 | -0.00347 | 0.024 | -0.0622 | -0.12 | 0.00609 | -0.0273 | -0.0872 | -0.35 | -0.0796 | -0.0567 | -0.0833 | -0.162 | 0.0134 | 0.0456 | 0.0435 | 0.142 | 0.369 | 0.406 | 0.362 | 0.409 | 0.41 | 0.525 | 0.54 | 0.553 | 0.424 | 0.457
